Consider 11 substances from ChEMBL document CHEMBL1201862, “PubChem BioAssay data set” (2004).

In all, about 57,000 […] went through this assay and about 3,500 (6.1%) were called active. Rule as the data show it: active = GI50 up to about 1.1 µM and inactive = higher. This excerpt belongs to a sample that is enriched for actives. Potency and affinity values are given separately.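 Interpolation was linear, between the two tested concentrations surrounding the appropriate level; five concentrations were tested over 48 hours in 96-well plates. GI50 marks 50% less growth.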

The test system of this assay is 786-0. In words: NCI tumour cell line growth inhibition, 48 h.
“[Bis(aminomethyl)tetramethylenesilane]dichloropaltinum(II), CHEMBL2146205” had a GI50 of 5780 nM.

Regarding “[Bis(aminomethyl)diethylsilane]tetrachloroplatinum(IV), CHEMBL2146203”, the GI50 stood at 2180 nM.

“[Bis(aminomethyl)tetramethylenesilane]tetrachloropaltinum(IV), CHEMBL2146189” displayed a GI50 of 3100 nM.

“[Bis(aminomethyl)ethylmethylsilane]tetrachloroplatinum(IV), CHEMBL2146192”: the GI50 is 1340 nM.

Substance CISPLATIN, CHEMBL11359 showed a GI50 of 1100 nM.

Substance “[Bis(aminomethyl)dimethylsilane]dichloroplatinum (II), CHEMBL2146201” had a GI50 of 6140 nM.

Turning to “[Bis(aminomethyl)pentamethylenesilane]tetrachloropaltinum(IV), CHEMBL2146204”, the GI50 is 1220 nM.

Regarding “[Bis(aminomethyl)pentamethylenesilane]dichloropaltinum(II), CHEMBL2146202”, the GI50 amounted to 916 nM.

The substance “[Bis(aminomethyl)dimethylsilane]tetrachloroplatinum(IV), CHEMBL2146190” yielded a GI50 of 2120 nM.

In turn, “mu-(1,7-nanodiamine-N,N')bis-(cis-aminedichloroplatimum (II)), CHEMBL2146215” returned a GI50 of 8730 nM.

The substance “cis-Bis[[(trimethylsilyl)methyl]amino]tetrachloroplatinum(IV), CHEMBL2146191” displayed a GI50 of 5710 nM.
